{
  "source": "PubChem BioAssay AID648",
  "about": "(SRMLSC, 2007)",
  "note": "Screen size: about 86,000 compounds; about 920 (1.1%) were called active. The list comes from a sample in which actives are over-represented; it also holds similar structures and randomly drawn compounds. Unmarked numbers belong to inactive results.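 Rule for the calls: active = viability at or below 30%; inactive = viability above 30%.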",
  "data": [
    {"assay": "endothelial cell growth inhibition – HUVEC, 384-well, primary screen (AID 648);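 note: 100% = median luminescence of DMSO-only cell control wells on each plate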", "settings": "HUVEC proliferation, CellTiter-Glo luminescence, 72 h; active compounds read low; screened at 10 µM (by protocol)", "values": [
      {"compound": "Fc1ccc(-n2c(Cc3ccccc3)nnc2SCc2nc(-c3ccc(Cl)cc3)no2)cc1", "viability": "76.6%"},
      {"compound": "COc1ccc(-c2cc(C(F)(F)F)nc(NCc3cccnc3)n2)cc1", "viability": "88.9%"},
      {"compound": "CC(=O)Nc1ccc(NC(=O)CSCc2cnn(-c3ccccc3)c2-n2cccc2)cc1", "viability": "89.5%"},
      {"compound": "COc1ccc([N+](=O)[O-])cc1C1NN=C(c2cccc3ccccc23)S1", "note": "(stereo not drawn)", "viability": "81.9%"},
      {"compound": "Cc1cc(N)n2nc(-c3ccc(C(C)(C)C)cc3)cc2n1", "viability": "24.9% (active)"},
      {"compound": "Cc1sc2nc(SCC(N)=O)n(C)c(=O)c2c1C", "viability": "98.6%"},
      {"compound": "Cc1ccc(CNC(=O)CCNS(=O)(=O)c2cccc3nonc23)cc1", "viability": "95.1%"},
      {"compound": "CC(=O)Oc1ccc(C(C)=O)c2c1OCCO2", "viability": "82.4%"},
      {"compound": "CCn1c(SCC(=O)Nc2ccc(S(=O)(=O)Nc3onc(C)c3C)cc2)nnc1-c1ccccc1", "viability": "89.5%"},
      {"compound": "OC(CNCC1CCCO1)Cn1c2ccc(Br)cc2c2cc(Br)ccc21", "note": "(stereo not drawn)", "viability": "3.17% (active)"},
      {"compound": "CCCCCCc1cc2cc(-c3nnc(-c4cccc(OC)c4)o3)c(=O)oc2cc1O", "viability": "31.1%"},
      {"compound": "Cc1cc(=O)oc2cc(OCC3CC(c4ccccc4Cl)=NO3)ccc12", "note": "(stereo not drawn)", "viability": "44.4%"},
      {"compound": "COc1cc(C(=O)OC(C)C(=O)NCC2CCCCC2)cc(NC(=O)c2ccco2)c1OC", "note": "(stereo not drawn)", "viability": "100%"},
      {"compound": "CCN(CC)CCn1c2ccc(Cl)cc2c2nc(C)sc21", "viability": "87.5%"},
      {"compound": "COc1ccc(-c2nnc(SCc3cccnc3)o2)cc1", "viability": "104%"},
      {"compound": "COc1cccc(-c2nnc(NC(=O)c3ccc(S(=O)(=O)N(CC(C)C)CC(C)C)cc3)o2)c1", "viability": "23.6% (active)"},
      {"compound": "CCOC(=O)c1nnn(-c2nonc2-n2cccc2)c1CN1CCOCC1", "viability": "100%"},
      {"compound": "CCC1(C)Cc2c(sc3nc(SC)nc(N)c23)CO1", "note": "(stereo not drawn)", "viability": "93.2%"},
      {"compound": "CC(Nc1nc(N2CCCC2)nc2ccccc12)c1ccccc1", "note": "(stereo not drawn)", "viability": "4.14% (active)"},
      {"compound": "COc1ccc(Cl)cc1C(=O)NCC#N", "viability": "91.6%"},
      {"compound": "O=C(CSCc1c(F)cccc1Cl)NCC1CCCO1", "note": "(stereo not drawn)", "viability": "101%"},
      {"compound": "OCCCN1c2ccccc2Nc2nnc(-c3ccccc3)cc21", "viability": "69.2%"},
      {"compound": "CC(C)Cn1c(N)c(C(=O)NCc2cccs2)c2nc3ccccc3nc21", "viability": "3.01% (active)"},
      {"compound": "CC(C)Cc1nc(N2CCOCC2)c(C#N)c2c1CCC2", "viability": "103%"},
      {"compound": "O=C(CCN1C(=O)c2ccccc2C1=O)NCCN1CCOCC1", "viability": "93.8%"},
      {"compound": "C=CCn1c(N)cc(=O)nc1SCC(=O)Nc1cccc2ccccc12", "viability": "103%"},
      {"compound": "O=S(=O)(NC1CCCCC1)c1ccc(F)c2ccccc12", "viability": "81.9%"},
      {"compound": "O=C1CCCc2c1[nH]c1ccc(Br)cc21", "viability": "16.3% (active)"}
    ]}
  ]
}
